Assay results: PubChem BioAssay (EPA / NIEHS)
Active and inactive are the calls of the source. Rule for the calls: active = hit-call score of the fitted dose curve at least 0.9, where 1 is the maximum; inactive = score below 0.9.

How the values were obtained:
[1] = ATG_CRE_CIS: Attagene CIS-FACTORIAL HepG2 Assay for human cAMP Responsive Element (CRE) binding protein 3 (AID 2282926); conditions: HepG2 CRE cis-reporter, Attagene multiplexed mRNA; actives raise or lower the signal
In short: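 HepG2 cells transiently transfected with cis-element-driven multiple reporter transcription units; CRE reporter mRNA measured 24 h after dosing by RT-PCR, 6-FAM labelling, HpaI digestion and capillary electrophoresis. Bidirectional fit versus DMSO baseline.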

[2] = ATG_DR4_LXR_CIS: Attagene CIS-FACTORIAL HepG2 Assay for human Liver X Receptor (LXR), DR4 submotif (AID 2282929); conditions: HepG2 Attagene DR4 cis-reporter, mRNA transcription; actives raise or lower the signal
In short: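 Transiently transfected HepG2 liver cells; cis-regulated reporters; 24 h dosing. RT-PCR plus CE read-out of reporter mRNA. DMSO baseline, bidirectional curve fitting.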

[3] = ATG_AP_1_CIS: Attagene CIS-FACTORIAL HepG2 Assay for human Activator Protein 1 (AP-1) (AID 2282931); conditions: HepG2 Attagene cis-factorial AP-1 reporter mRNA; actives raise or lower the signal
In short: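 We transfected HepG2 cells transiently with a set of cis-regulated reporter transcription units, dosed them for 24 h, and quantified reporter mRNA via RT-PCR and capillary electrophoresis, scoring gain or loss of signal relative to DMSO.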

[4] = ATG_AP_2_CIS: Attagene CIS-FACTORIAL HepG2 Assay for human Activator Protein 2 (AP-2) (AID 2282932); conditions: HepG2 AP-2 cis-reporter, Attagene transcription factor profiling; actives raise or lower the signal
In short: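 Step one: transient transfection of HepG2 with reporter transcription units. Step two: 24 h chemical exposure. Step three: RNA extraction, RT-PCR, labelled fragment analysis by capillary electrophoresis; DMSO serves as baseline.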

[5] = target: Transcription factor E2F1 (Homo sapiens) (UniProt Q01094); experiment: ATG_E2F_CIS: Attagene CIS-FACTORIAL HepG2 Assay for human E2F Transcription Factor 1 (AID 2282935); conditions: HepG2 Attagene cis-reporter, E2F reporter RNA transcripts; actives raise or lower the signal
In short: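 Total RNA from 24 h-treated, reporter-transfected HepG2 cells undergoes DNase I treatment, oligo(dT) reverse transcription, PCR and 6-FAM primer extension before capillary electrophoresis.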

[6] = ATG_M_61_CIS: Attagene CIS-FACTORIAL HepG2 Assay for M61 Transcription Factor (Internal Marker) (AID 2282937); conditions: HepG2 Attagene CIS-FACTORIAL M61 internal marker reporter; actives raise or lower the signal
In short: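 Multiplexed reporter mRNA assay, HepG2 human hepatoma cells, 24 h treatment. Signal: FAM-labelled, HpaI-digested RT-PCR fragments by CE. Fit: bidirectional, baseline DMSO.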

[7] = ATG_EGR_CIS: Attagene CIS-FACTORIAL HepG2 Assay for human Early Growth Response 1 (EGR1) (AID 2282938); conditions: HepG2 Attagene CIS-FACTORIAL EGR reporter mRNA; actives raise or lower the signal
In short: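 Multiplexed cis-reporter system in human hepatoma HepG2 cells, transiently transfected. Cells are dosed for 24 h; reporter transcripts are amplified, fluorescently tagged and sized by capillary electrophoresis, with DMSO as negative control.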

[8] = ATG_M_19_CIS: Attagene CIS-FACTORIAL HepG2 Assay for M19 Transcription Factor (Internal Marker) (AID 2282939); conditions: HepG2 Attagene CIS-FACTORIAL M19 internal marker reporter; actives raise or lower the signal
In short: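 Transfect HepG2 with MRTU reporter library → dose chemical, 24 h → isolate total RNA, reverse-transcribe with oligo(dT) → PCR, 6-FAM label, HpaI cut (2 h, 37 C) → capillary electrophoresis. Bidirectional fit vs DMSO.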

[9] = ATG_Ets_CIS: Attagene CIS-FACTORIAL HepG2 Assay for human Erythroblast Transformation Specific (ETS) (AID 2282941); conditions: HepG2 ETS cis-reporter transcription, actives raise or lower the signal
In short: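 After transient cis-reporter transfection, HepG2 cells receive test chemical for 24 h. Reporter mRNA levels, measured by RT-PCR and capillary electrophoresis fluorescence, are analysed bidirectionally relative to the DMSO baseline.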

[10] = target: Hepatocyte nuclear factor 3-beta (Homo sapiens) (UniProt Q9Y261); experiment: ATG_FoxA2_CIS: Attagene CIS-FACTORIAL HepG2 Assay for human Forkhead box A2 (FOXA2) (AID 2282942); conditions: HepG2 cis-reporter transcription factor activity, 24 h; actives raise or lower the signal
In short: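 Multiplexed cis-element reporter assay in transiently transfected HepG2. Twenty-four hours post-dosing, RNA was reverse-transcribed, amplified, FAM-labelled, HpaI-digested and separated by CE. Activity gain or loss relative to DMSO.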

[11] = ATG_GATA_CIS: Attagene CIS-FACTORIAL HepG2 Assay for human GATA Binding Protein (AID 2282944); conditions: HepG2 GATA cis-element reporter, Attagene multiplex mRNA; actives raise or lower the signal
In short: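 Transient MRTU transfection, HepG2, 24 h compound exposure. Total RNA → oligo(dT) RT → PCR → 6-FAM primer extension → HpaI cut → CE. Bidirectional fit vs DMSO.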

[12] = ATG_GLI_CIS: Attagene CIS-FACTORIAL HepG2 Assay for human Zinc Finger Protein GLI1 (AID 2282945); conditions: HepG2, Attagene cis-factorial reporter mRNA, GLI element; actives raise or lower the signal
In short: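 Bidirectional curve fits relative to DMSO, using reporter mRNA levels from RT-PCR plus capillary electrophoresis. Cells were HepG2 transiently carrying cis-regulated reporter constructs, harvested 24 h after dosing.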

[13] = ATG_ISRE_CIS: Attagene CIS-FACTORIAL HepG2 Assay for human Interferon Regulatory Factor 1 (IRF1) binding to an Interferon-Stimulated Response Element (ISRE) (AID 2282948); conditions: HepG2 ISRE cis-reporter (Attagene), mRNA transcription readout; actives raise or lower the signal
In short: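 Quantitation relies on labelled RT-PCR fragments separated by capillary electrophoresis. Human HepG2 cells bearing cis-promoter reporter constructs were treated 24 h; DMSO served as baseline for bidirectional fitting.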

[14] = ATG_M_32_CIS: Attagene CIS-FACTORIAL HepG2 Assay for M32 Transcription Factor (Internal Marker) (AID 2282949); conditions: HepG2 Attagene cis-factorial M32 reporter, mRNA; actives raise or lower the signal;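 note: background control marker of the multiplexed CIS panel rather than a real target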
In short: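 Internal background marker read-out: RT-PCR/capillary electrophoresis fluorescence of reporter transcripts from transiently transfected HepG2 cells after 24 h chemical exposure. Activity fitted bidirectionally relative to DMSO negative control.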

[15] = ATG_M_06_CIS: Attagene CIS-FACTORIAL HepG2 Assay for M06 Transcription Factor (Internal Marker) (AID 2282950); conditions: HepG2 Attagene CIS-FACTORIAL M06 internal marker reporter; actives raise or lower the signal
In short: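 Read-out is fluorescence of labelled reporter cDNA fragments resolved by capillary electrophoresis after RT-PCR. Cells: HepG2 carrying transfected cis-promoter reporter units, treated 24 h. Gain or loss of signal fitted relative to DMSO.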

[16] = ATG_MRE_CIS: Attagene CIS-FACTORIAL HepG2 Assay for human Metal Responsive Element (MRE) (AID 2282954); conditions: HepG2 MRE cis-reporter transcription, Attagene multiplex; actives raise or lower the signal
In short: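 After a 24 h chemical exposure, transiently transfected HepG2 cells yield RNA whose reporter sequences are amplified, FAM-labelled and sized by capillary electrophoresis. Curves are fitted bidirectionally relative to DMSO.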

[17] = target: Paired box protein Pax-6 (Homo sapiens) (UniProt P26367); experiment: ATG_Pax6_CIS: Attagene CIS-FACTORIAL HepG2 Assay for human Paired Box 6 (PAX6) (AID 2282956); conditions: HepG2 CIS-FACTORIAL PAX6 reporter transcription, RNA readout; actives raise or lower the signal
In short: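 After twenty-four hours of chemical exposure, transfected HepG2 cells are harvested for RNA. Cis-promoter reporter transcripts are amplified, fluorescently labelled and sized by capillary electrophoresis, with gain and loss of signal scored against DMSO.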

[18] = ATG_PXRE_CIS: Attagene CIS-FACTORIAL HepG2 Assay for human Pregnane X Receptor Element (PXRE) (AID 2282957); conditions: HepG2 Attagene CIS-FACTORIAL PXRE reporter, mRNA; actives raise or lower the signal
In short: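 HepG2 cells transiently transfected with cis-element-driven multiplexed reporter units; after 24 h chemical exposure, reporter mRNA measured by RT-PCR, 6-FAM labelling, HpaI digestion and capillary electrophoresis. Bidirectional fitting relative to DMSO.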

[19] = target: Transcription factor Sp1 (Homo sapiens) (UniProt P08047); experiment: ATG_Sp1_CIS: Attagene CIS-FACTORIAL HepG2 Assay for human Specificity Protein 1 (Sp1) (AID 2282961); conditions: HepG2 Sp1 cis-reporter transcription, actives raise or lower the signal
In short: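 Chemicals are dosed onto HepG2 cells transfected with multiple cis-promoter reporter constructs, and after 24 h reporter RNA is reverse-transcribed, PCR-amplified and resolved by capillary electrophoresis for fluorescence quantitation; activity is scored up or down against DMSO.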

[20] = target: Signal transducer and activator of transcription 3 (Homo sapiens) (UniProt P40763); experiment: ATG_STAT3_CIS: Attagene CIS-FACTORIAL HepG2 Assay for human Signal Transducer and Activator of Transcription 3 (STAT3) (AID 2282963); conditions: HepG2, Attagene cis-factorial STAT3 reporter transcription; actives raise or lower the signal
In short: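 After a 24 h compound incubation, total RNA from MRTU-transfected HepG2 cells was converted to cDNA and reporter sequences PCR-amplified, labelled and profiled by capillary electrophoresis. Gain and loss of signal were referenced to DMSO.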

Measured: AC50

Sequence of Signal transducer and activator of transcription 3 (Homo sapiens) (P40763 whole entry, looked up): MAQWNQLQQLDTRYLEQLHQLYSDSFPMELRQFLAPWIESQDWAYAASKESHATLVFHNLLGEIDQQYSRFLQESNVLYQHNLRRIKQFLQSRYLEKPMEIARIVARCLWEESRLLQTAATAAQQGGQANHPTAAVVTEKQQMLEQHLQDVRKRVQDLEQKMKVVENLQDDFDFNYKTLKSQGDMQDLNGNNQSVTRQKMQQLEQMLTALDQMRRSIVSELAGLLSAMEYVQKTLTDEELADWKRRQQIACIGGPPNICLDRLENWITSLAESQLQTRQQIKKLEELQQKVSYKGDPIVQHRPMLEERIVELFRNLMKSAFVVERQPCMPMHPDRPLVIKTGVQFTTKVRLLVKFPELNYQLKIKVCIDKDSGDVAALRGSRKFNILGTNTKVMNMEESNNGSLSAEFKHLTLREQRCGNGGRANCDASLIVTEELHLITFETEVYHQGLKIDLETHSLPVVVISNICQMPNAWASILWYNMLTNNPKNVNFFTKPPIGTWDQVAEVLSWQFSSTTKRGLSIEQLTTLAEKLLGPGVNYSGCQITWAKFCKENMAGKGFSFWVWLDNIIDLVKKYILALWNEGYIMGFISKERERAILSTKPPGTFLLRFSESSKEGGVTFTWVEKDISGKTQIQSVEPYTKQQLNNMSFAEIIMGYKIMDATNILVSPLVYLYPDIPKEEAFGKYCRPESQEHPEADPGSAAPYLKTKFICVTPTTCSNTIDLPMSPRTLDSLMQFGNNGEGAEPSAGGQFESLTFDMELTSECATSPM
Sequence of Transcription factor E2F1 (Homo sapiens) (Q01094 whole entry, looked up): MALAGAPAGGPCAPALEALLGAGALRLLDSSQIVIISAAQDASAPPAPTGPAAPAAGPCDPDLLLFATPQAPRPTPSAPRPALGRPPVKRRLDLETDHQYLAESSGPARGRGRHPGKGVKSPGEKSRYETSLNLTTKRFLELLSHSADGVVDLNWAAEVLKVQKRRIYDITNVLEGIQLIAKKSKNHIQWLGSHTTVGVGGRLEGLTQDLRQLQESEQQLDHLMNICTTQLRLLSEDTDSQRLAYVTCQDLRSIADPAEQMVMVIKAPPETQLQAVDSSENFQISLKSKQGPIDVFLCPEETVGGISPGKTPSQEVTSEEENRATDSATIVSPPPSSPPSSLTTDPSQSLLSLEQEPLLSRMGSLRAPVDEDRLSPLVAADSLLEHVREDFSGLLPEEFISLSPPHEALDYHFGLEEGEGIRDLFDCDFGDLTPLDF
Sequence of Paired box protein Pax-6 (Homo sapiens) (P26367 whole entry, looked up): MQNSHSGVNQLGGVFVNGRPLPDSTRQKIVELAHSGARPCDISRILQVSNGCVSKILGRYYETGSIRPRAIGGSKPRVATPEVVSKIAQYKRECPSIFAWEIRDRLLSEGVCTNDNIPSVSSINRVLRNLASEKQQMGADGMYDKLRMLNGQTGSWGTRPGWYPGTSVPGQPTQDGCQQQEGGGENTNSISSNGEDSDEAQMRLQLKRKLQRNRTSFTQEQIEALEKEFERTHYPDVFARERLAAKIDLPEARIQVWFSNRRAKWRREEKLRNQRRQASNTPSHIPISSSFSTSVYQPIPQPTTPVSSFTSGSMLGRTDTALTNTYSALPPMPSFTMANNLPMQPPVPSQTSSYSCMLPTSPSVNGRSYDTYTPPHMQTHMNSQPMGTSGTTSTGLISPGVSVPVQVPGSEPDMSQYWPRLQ
Sequence of Transcription factor Sp1 (Homo sapiens) (P08047 whole entry, looked up): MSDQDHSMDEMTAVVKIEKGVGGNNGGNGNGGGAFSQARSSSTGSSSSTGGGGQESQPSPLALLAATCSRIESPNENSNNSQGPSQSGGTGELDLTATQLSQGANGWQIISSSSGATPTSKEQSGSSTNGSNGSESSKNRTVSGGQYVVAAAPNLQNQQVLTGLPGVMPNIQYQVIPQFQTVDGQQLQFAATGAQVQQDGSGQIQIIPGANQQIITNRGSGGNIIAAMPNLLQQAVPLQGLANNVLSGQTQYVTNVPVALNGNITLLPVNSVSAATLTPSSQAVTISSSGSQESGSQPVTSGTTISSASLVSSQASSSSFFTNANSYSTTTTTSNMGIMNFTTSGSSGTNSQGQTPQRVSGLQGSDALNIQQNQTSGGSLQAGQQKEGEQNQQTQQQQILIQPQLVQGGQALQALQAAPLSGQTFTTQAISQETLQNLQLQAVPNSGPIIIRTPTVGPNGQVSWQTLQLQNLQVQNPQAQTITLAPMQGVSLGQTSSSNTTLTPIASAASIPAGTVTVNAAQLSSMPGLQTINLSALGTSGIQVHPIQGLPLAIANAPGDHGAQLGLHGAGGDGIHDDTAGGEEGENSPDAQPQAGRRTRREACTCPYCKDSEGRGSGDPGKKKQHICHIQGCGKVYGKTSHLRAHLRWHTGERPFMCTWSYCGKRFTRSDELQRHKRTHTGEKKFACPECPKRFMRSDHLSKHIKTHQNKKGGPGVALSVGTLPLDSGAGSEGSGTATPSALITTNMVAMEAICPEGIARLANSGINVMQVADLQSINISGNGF
Sequence of Hepatocyte nuclear factor 3-beta (Homo sapiens) (Q9Y261 whole entry, looked up): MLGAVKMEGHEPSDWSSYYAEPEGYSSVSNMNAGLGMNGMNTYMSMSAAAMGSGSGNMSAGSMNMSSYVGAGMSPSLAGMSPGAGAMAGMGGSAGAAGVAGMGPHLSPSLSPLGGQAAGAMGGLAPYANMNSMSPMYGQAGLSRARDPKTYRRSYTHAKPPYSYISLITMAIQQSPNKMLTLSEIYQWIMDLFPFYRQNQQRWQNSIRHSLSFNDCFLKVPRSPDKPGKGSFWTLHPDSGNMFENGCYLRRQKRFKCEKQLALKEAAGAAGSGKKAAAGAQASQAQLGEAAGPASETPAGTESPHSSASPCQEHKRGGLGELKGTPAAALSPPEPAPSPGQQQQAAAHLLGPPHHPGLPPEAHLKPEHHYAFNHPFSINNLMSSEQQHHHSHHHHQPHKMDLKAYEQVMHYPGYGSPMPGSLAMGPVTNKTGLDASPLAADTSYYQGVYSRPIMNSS

c1ccc2c(c1)CCCC2
inactive: all assays above

CNC(=O)Oc1cc(C)c(SC)c(C)c1
active: [7] 100 µM | [13] 100 µM | [16] 74.2 µM | [18] 26.7 µM
inactive: all other assays above

CCOP(=O)(OCC)Oc1ccc([N+](=O)[O-])cc1
active: [18] 26.8 µM
inactive: all other assays above
